Data from PubChem BioAssay (NCI).
The panel holds about 79,000 compounds, 15% with a hit somewhere; the sample as a whole holds those more often. The source made the active and inactive calls. No stated cut-off is given here; in the data, active means growth inhibition above about 70%; inactive means the rest.

Columns and labels:
[1] = NCI Yeast Anticancer Drug Screen. Data for the rad50 strain (AID 155);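 further: 0% = growth of vehicle-only cultures of the same strain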; details: S. cerevisiae rad50 strain growth inhibition; at 50.0 µM; stronger effect = higher value
Summary of the method: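 Cells are treated with compound, grown, and their growth is then scored against vehicle-only cultures of the same repair-deficient yeast strain.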

[2] = NCI Yeast Anticancer Drug Screen. Data for the mec2-1 strain (AID 157); details: S. cerevisiae mec2-1 strain, at 50.0 µM, stronger effect = higher value
Summary of the method: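 Cells of the genetically defined mec2-1 yeast strain are incubated with test compound. Inhibition of growth is calculated against vehicle-treated controls.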

[3] = NCI Yeast Anticancer Drug Screen. Data for the sgs1 mgt1 strain (AID 161);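 further: 0% = growth of cultures given vehicle only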; details: S. cerevisiae sgs1 mgt1 strain, at 50.0 µM, stronger effect = higher value
Summary of the method: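 Read-out: growth inhibition vs vehicle controls. Cells: mutant yeast strain deficient in DNA damage repair.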

[4] = NCI Yeast Anticancer Drug Screen. Data for the cln2 rad14 strain (AID 165);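 further: 0% = growth equal to vehicle treated cultures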; details: S. cerevisiae cln2 rad14 strain, at 50.0 µM, stronger effect = higher value
Summary of the method: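 The screen exposed genetically defined yeast (cln2 rad14) to test compounds and scored growth inhibition relative to vehicle-treated controls.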

[5] = NCI Yeast Anticancer Drug Screen. Data for the bub3 strain (AID 167); details: S. cerevisiae bub3 mutant strain, at 50.0 µM, stronger effect = higher value
Summary of the method: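 Part of a panel of yeast mutants defective in DNA damage repair or cell cycle regulation. Each strain is grown with compound, and inhibition is calculated relative to solvent-treated cultures.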

[6] = NCI Yeast Anticancer Drug Screen. Data for the mlh1 rad18 strain (AID 175); details: S. cerevisiae mlh1 rad18 strain growth inhibition; at 50.0 µM; stronger effect = higher value
Summary of the method: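 Compound-treated yeast growth, normalised to vehicle controls. Strain bears defined DNA repair mutations.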

Measured: growth inhibition

COc1cc2ccnc(CCCc3nccc4cc(OC)c(OC)cc34)c2cc1OC
inactive: [1] -30.1% | [2] -4.05% | [3] -27.4% | [4] -1.9% | [5] -1.75% | [6] -9.3%

CC(=O)NNc1nc(C)c(C(=O)/C=C/C=C/c2ccccc2)s1
inactive: [1] -3.8% | [2] 39% | [3] 10.7% | [4] 10.3% | [5] 13.1% | [6] -21.8%

C=CCC1(C(C)C(O)c2cc(OC)c(OC)c(OC)c2)CC(O)C=CC12OCCO2 (configuration not stated)
inactive: [1] 13.9% | [2] -17.3% | [3] 1.5% | [4] 14.9% | [5] 16.2% | [6] 24.6%

O=C1CC[C@@H](C(=O)Nc2cccc3ccccc23)N1
inactive: [1] -7.15% | [2] 8.45% | [3] 8.5% | [4] -24.4% | [5] 10.6% | [6] 21.2%

Cc1cn(C2OC3COC2C3O)c(=O)[nH]c1=O (configuration not stated)
inactive: [1] -20.8% | [2] 0.55% | [3] 10.7% | [4] 27.2% | [5] -6% | [6] -4.75%

O=C(O)CCNCC(=O)O
inactive: [1] -28.1% | [2] -32.6% | [3] -21.9% | [4] 3.2% | [5] -21.7% | [6] -23.6%

CC12CCC(C/C1=N\N=C(N)N)C2(C)C (configuration not stated)
inactive: [1] 7.55% | [2] -4% | [3] -2.2% | [4] -36.9% | [5] -5.05% | [6] 6.2%

CCN(CC)CCNc1ccc2ncn3c4c(OC)ccc(OC)c4c(=O)c1c23
inactive: [1] -21.1% | [2] -22.2% | [3] 0.9% | [4] 22.6% | [5] -47% | [6] 62.1%

NC(=O)C(=O)c1ccccc1
inactive: [1] -6.65% | [2] -27.1% | [3] -2% | [4] -3% | [5] -19.6% | [6] -19.7%

CC1=C(C(=O)N(C)c2ccc(Cl)c(C(=O)OC(C)C)c2)SCCO1
inactive: [1] -19.6% | [2] -50.8% | [3] -12.1% | [4] -6% | [5] -11.8% | [6] -28.1%

CCOC(=O)C1=C(O)CSC1=Nc1ccccc1
inactive: [1] -16.3% | [2] 5.6% | [3] -12.8% | [4] -9.3% | [5] -1.7% | [6] 22.9%

COc1cccc(NC(=O)CC(=O)NN2C(=O)/C(=C/c3ccc(N(CCC#N)CCC#N)cc3)N=C2c2cc([N+](=O)[O-])ccc2Cl)c1
inactive: [1] 17.4% | [2] -5.05% | [3] 16.4% | [4] -6.7% | [5] 0.3% | [6] 14.6%

COC1C=C(Br)C(=O)C(C)O1 (configuration not stated)
inactive: [1] 5.7% | [2] 1.3% | [3] -25.6% | [4] -2.3% | [5] 21.2% | [6] -1.8%

CC(=O)NCC1OC2COC(c3ccccc3)OC2C2N=C(c3ccccc3)OC12 (configuration not stated)
inactive: [1] -9.45% | [2] 1.3% | [3] 8.5% | [4] 7.8% | [5] 14.8%
active: [6] 81.8%

CN(C)CCNC(=O)c1cccc2ccc(-c3ccncc3)nc12
inactive: [1] 6.15% | [2] 11% | [3] -20.7% | [4] -3.3% | [5] -19.9% | [6] -27.8%

CC(=O)OC1CCC2(C)C(CCC3(C)C2CC=C2C4CC(C)(C)CCC4(C)CCC23C)C1(C)C (configuration not stated)
inactive: [1] 5.85% | [2] -1% | [3] -8.8% | [4] -1.6% | [5] 6.05% | [6] -5.3%

CC(=O)NC(Cc1ccccc1)c1ccccc1 (configuration not stated)
inactive: [1] 17.1% | [2] -8.2% | [3] 11.1% | [4] 12.8% | [5] 21.6% | [6] 10.8%

Cc1ccccc1C(=O)Oc1ccccc1Cl
inactive: [1] 12% | [2] 17.7% | [3] -6.2% | [4] 4.25% | [5] 13.2% | [6] 11.3%

O=C(NCc1ccccc1)c1ccc([N+](=O)[O-])cc1
inactive: [1] -7.2% | [2] 13.8% | [3] 10.3% | [4] -44.2% | [5] 22.8% | [6] 11.7%

CCCC(O)CNCC1CCC2CCc3cccc1c32 (configuration not stated)
inactive: [1] -2.9% | [2] 5.8% | [3] 4.5% | [4] 2.05% | [5] 20.4% | [6] 18.9%

Cc1cccc(NC(=O)CCCCCCCCC(=O)Nc2cccc(C)c2C)c1C
inactive: [1] -4.8% | [2] 0.7% | [3] -2.3% | [4] -41.4% | [5] -2.05% | [6] 12.2%

O=S1OCC#CCOS(=O)OCC#CCO1 (configuration not stated)
inactive: [1] -7.1% | [2] -23.8% | [3] -7.5% | [4] -6.2% | [5] -3.7% | [6] 7.7%

[Cu+2].[Cu+2].[O-]c1ccccc1C=Nc1ccccc1[O-].[O-]c1ccccc1C=Nc1ccccc1[O-]
inactive: [1] 7.25% | [2] -0.95% | [3] -1.2% | [4] 16.9% | [5] 2.1% | [6] 1.55%

[Cl-].[Nd+3].[O-]/N=C(\c1ccccc1)c1ccccn1.[O-]/N=C(\c1ccccc1)c1ccccn1.[O-]/N=C(\c1ccccc1)c1ccccn1
inactive: [1] 50.1% | [2] 35.4% | [3] 42.6% | [4] 25.2% | [5] 47% | [6] 58%

COc1nc(C(=O)NNC(=O)c2nc(OC)c3ccccc3c2-c2ccccc2)c(-c2ccccc2)c2ccccc12
inactive: [1] -6.9% | [2] -5.8% | [3] -19.2% | [4] -8.7% | [5] -17% | [6] 1.3%

CCN(CC)CC1CCCCN1 (configuration not stated)
inactive: [1] -10.1% | [2] -15.7% | [3] 1.95% | [4] 29.6% | [5] 1.4% | [6] 2.55%

CCN(CC)CC
inactive: [1] -8.4% | [2] -6.2% | [3] -21.2% | [4] -53.4% | [5] -19% | [6] 19.4%

O=C(/C=C/c1ccccc1)Sc1ccccc1
inactive: [1] -2% | [2] -7.6% | [3] 13.2% | [4] -1.75% | [5] -8.1% | [6] 1.65%

COc1ccc(N(CN2C(=O)CCC2=O)CS(=O)(=O)c2ccc(Cl)cc2)cc1
inactive: [1] 16.6% | [2] 0.2% | [3] 11.5% | [4] 14.9% | [5] -3.75% | [6] -16.4%

CCCCCCCCCCCCCCCCOc1ccc(/C=N/Nc2ccccc2)cc1OC
inactive: [1] -20.1% | [2] -22.2% | [3] -25.9% | [4] 0.95% | [5] -32% | [6] -13.6%

O=C(O)c1cc2ccccc2c2cc3ccccc3cc12
inactive: [1] 28.6% | [2] 39% | [3] 26.6% | [4] 57.3% | [5] 33.2%
active: [6] 70.8%

CNC(=O)Sc1ccc([N+](C)(C)C)cc1
inactive: [1] 9.8% | [2] 0.1% | [3] 19.8% | [4] -7.5% | [5] 18.8% | [6] 30.3%

CCC(=O)Oc1ccc(Cl)cc1C
inactive: [1] -0.3% | [2] 7.7% | [3] 1.75% | [4] 5.55% | [5] 1.75% | [6] -13.3%

COC(=N)c1ncn(Cc2ccccc2)c1N
inactive: [1] -21.6% | [2] -28.6% | [3] -11.9% | [4] -24.4% | [5] -7.35% | [6] -37.3%

ClCCCCSC1CCCCC1
inactive: [1] -5.7% | [2] -9.15% | [3] -5.4% | [4] -3.1% | [5] 0.6% | [6] -25.1%

Cc1cc2c(=O)c(C)c[nH]c2cc1Cl
inactive: [1] -21.6% | [2] 5.2% | [3] -2.6% | [4] -46.1% | [5] -10.6% | [6] -7.55%

Cc1cc(=O)[nH]c(NNC(C#N)c2c(O)ccc3ccccc23)n1 (configuration not stated)
inactive: [1] 23.6% | [2] 13.2% | [3] 24.2% | [4] -2.9% | [5] 1.45% | [6] 12.9%
